Assay outcomes: PubChem BioAssay, several laboratories
The full list was thinned out, with hits kept by preference.
ARNT-TACC3 inh: ARNT/TACC3 interaction disruption | Q9Y6A5 | AlphaScreen His-ARNT PAS-B/GST-TACC3 binding, luminescence; TACC3 fragment carries E629A point mutation | inhibition, % at 9.99 µM | 390,000 compounds, 0.66% hits;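 active = mean inhibition of replicates at least 50% and at least half of replicates each reaching 50%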
PglD inh: PglD (C. jejuni) enzyme inhibition; purified PglD enzyme, DTNB colorimetric CoA detection; inhibition, % at 12.5 µM; 360,000 compounds, 0.098% hits; AID 602405; in the data active = inhibition above about 16%, passing the limit was not always enough
ALR H2O2 inh: human ALR oxidase inhibition via reduced H2O2; AID 485317; inhibition, % (concentration not given with the values); 290,000 compounds, 3.8% hits; purified ALR, DTT oxidation, H2O2 HRP-luminol luminescence;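 active = mean replicate inhibition above about 79%, with every replicate also reaching it, limit read from the data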
Target sequence (P55789 whole entry, looked up): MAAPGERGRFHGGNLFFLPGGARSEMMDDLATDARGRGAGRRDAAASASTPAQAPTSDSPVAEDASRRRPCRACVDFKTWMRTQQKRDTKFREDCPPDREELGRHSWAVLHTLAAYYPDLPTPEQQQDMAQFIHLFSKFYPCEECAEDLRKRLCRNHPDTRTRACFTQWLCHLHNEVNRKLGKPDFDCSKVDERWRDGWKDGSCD
PDI turbidity: PDI (human) enzyme inhibition. P07237. PDI insulin aggregation turbidity, A650, 90 min. inhibition, % at 10 µM. 350,000 compounds, 0.052% hits. AID 588391;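 active = mean inhibition across replicates of 30% or more, whatever share of single replicates reach that level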
ERp5 block: inhibitors of human ERp5 | Q15084 | ERp5 insulin aggregation, absorbance 650 nm, 90 min | inhibition, % at 9.99 µM | 350,000 compounds, 0.05% hits;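 active = mean replicate inhibition above about 25%, with every replicate also reaching it, limit read from the data, passing the limit was not always enough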
Target sequence (Q15084 whole entry, looked up): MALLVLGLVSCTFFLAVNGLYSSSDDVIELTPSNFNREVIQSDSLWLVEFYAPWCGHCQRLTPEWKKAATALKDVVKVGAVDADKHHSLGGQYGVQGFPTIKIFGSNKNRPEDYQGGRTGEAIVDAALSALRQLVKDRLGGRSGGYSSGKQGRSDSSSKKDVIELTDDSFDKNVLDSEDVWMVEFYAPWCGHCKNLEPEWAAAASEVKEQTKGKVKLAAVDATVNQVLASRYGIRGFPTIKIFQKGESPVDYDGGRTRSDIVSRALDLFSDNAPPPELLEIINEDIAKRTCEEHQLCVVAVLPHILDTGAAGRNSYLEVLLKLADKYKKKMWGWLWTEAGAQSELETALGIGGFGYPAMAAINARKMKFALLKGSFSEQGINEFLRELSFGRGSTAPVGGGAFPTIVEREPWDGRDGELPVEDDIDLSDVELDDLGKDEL
NRP1-CendR mod: NRP-1/CendR interaction modulation; O14786; FAM-RPARPAR peptide binding to NRP-1, fluorescence polarization; inhibition, % at 25 µM; 360,000 compounds, 0.85% hits; AID 602438;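 active = inhibition or corrected inhibition above about 18%, plus a signal ratio from 0.5 to 1.5, limit read from the data, passing the limit was not always enough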
Hits are given with their value; - = inactive; ? = inconclusive; . = not tested or not shown.

SMILES	ARNT-TACC3 inh	PglD inh	ALR H2O2 inh	PDI turbidity	ERp5 block	NRP1-CendR mod
C[C@H]1CN([C@@H](C)CO)C(=O)c2cccc(NC(=O)c3nc4ccccc4s3)c2O[C@H]1CN(C)CC1CC1	-	-	.	.	-	.
CC=Cc1ccc2n(c1=O)C[C@@H]1[C@@H](CO)[C@H](C(=O)N3CCCCC3)N(C(=O)CC)[C@H]21 (mixture of isomers)	-	-	.	.	-	.
COc1ccccc1-n1c(SCC(=O)Nc2ccc(Br)cc2)nc(O)cc1=O	-	-	99	-	-	-
O=S(=O)(NC1CCCCC1Nc1ccc(Cl)cc1)c1ccccc1 (stereo unspecified)	-	-	?	-	-	-
COc1ccc(NC2CC(=O)N(c3ccccc3)C2=O)cc1 (stereo unspecified)	-	-	.	-	.	-
CC1CCC/C(=C\Nc2ccc(O)cc2)C1=O (stereo unspecified)	21	-	99	-	.	-
Cc1nnc(SCc2nnc(-c3cccs3)o2)n1C	-	.	-	-	-	-
COCC(=O)Nc1ccc2c(c1)C(=O)N(C)[C@H]1CC[C@@H](CC(=O)NCCc3ccncc3)O[C@H]1CO2	-	-	.	.	-	.
COc1ccc(NC(=O)CSc2nnc(-c3cccnc3)o2)c(OC)c1	-	-	98.5	-	-	-
O=C(C[C@@H]1CC[C@H](NC(=O)c2cccnc2)[C@H](CO)O1)NCc1ccc(Cl)c(Cl)c1	-	-	.	.	-	.
COCC#Cc1cnc2c(c1)C(=O)N([C@H](C)CO)C[C@@H](C)[C@H](CN(C)S(=O)(=O)c1ccccc1)O2	-	-	.	.	-	.
O=C(CCN1CCN(C(c2ccccc2)c2ccccc2)CC1)N/N=C/c1ccc(O)cc1O	45.1	.	-	-	.	-
O=C(NCC(c1cccnc1)N1CCN(c2ccccc2)CC1)C1CCCCC1 (stereo unspecified)	-	.	88.2	-	.	-
O=C(C(=O)N1CCN(c2cccc(Cl)c2)CC1)c1cn(CC(=O)N2CCOCC2)c2ccccc12	-	-	-	-	-	31.7
Cc1c(C(=O)NCc2ccc3c(c2)OCCO3)sc(=O)n1Cc1ccc2c(c1)OCO2	.	-	.	-	-	-
C[C@H]1CN([C@@H](C)CO)C(=O)Cc2cc(NC(=O)C3CC3)ccc2O[C@@H]1CN(C)S(=O)(=O)c1ccccc1	-	-	.	.	-	.
CC(/C=C1\SC(=S)N(NC(=O)c2cccc(O)c2)C1=O)=C\c1ccccc1	-	-	-	-	-	-
Cc1ccc(C(=O)c2coc3ccc(O)c(Cl)c23)cc1	-	-	98	-	.	-
O=C(N[C@H]1C=C[C@H](CC(=O)N2CCOCC2)O[C@H]1CO)c1cccc(F)c1	-	-	.	.	-	.
COc1cc(NCCCNC(C)C)c2nccc(C)c2c1	77	-	.	-	-	26
COc1cccc(CNC(=O)COc2cccc(-n3cnnn3)c2)c1	-	-	-	-	-	-
CO[C@@H]1CN(C)C(=O)c2ccc(NC(=O)NC(C)C)cc2OC[C@@H](C)N(C)C[C@@H]1C	-	-	.	.	-	.
COc1cc(C(=O)OCCCOC(=O)c2cc(OC)c(OC)c(OC)c2)cc(OC)c1OC	-	-	-	-	-	22
CC1CC(Nc2ccccc2N)=CC(=O)O1 (stereo unspecified)	-	-	86	-	.	-
CO[C@H]1CN(C)C(=O)c2cc(NC(=O)Nc3ccc(F)cc3)ccc2OC[C@H](C)NC[C@H]1C	-	-	.	.	-	.
SMILES	ARNT-TACC3 inh	PglD inh	ALR H2O2 inh	PDI turbidity	ERp5 block	NRP1-CendR mod
Cc1noc(C)c1NC(=O)Nc1ccc2c(c1)CC(=O)N([C@@H](C)CO)C[C@@H](C)[C@@H](CN(C)S(=O)(=O)c1ccc(F)cc1)O2	-	-	.	.	-	.
CCc1c(C(=O)NNC(=S)Nc2ccc(S(=O)(=O)Nc3ncccn3)cc2)csc1C	-	-	98	-	-	-
CC(C)CC#Cc1ccc2c(c1)O[C@@H](CN(C)Cc1cccc(F)c1)[C@H](C)CN([C@@H](C)CO)S2(=O)=O	-	-	.	.	-	.
O=C(c1ccco1)N1CCCC(Nc2ccc3c(c2)OCCO3)C1 (stereo unspecified)	-	-	99	-	-	-
O=C(C[C@H]1C=C[C@H](NS(=O)(=O)c2ccccc2)[C@@H](CO)O1)N1CCC(Cc2ccccc2)CC1	.	.	.	.	-	.
C[C@H]1CN([C@@H](C)CO)C(=O)c2cc(NC(=O)Nc3ccc(C(F)(F)F)cc3)ccc2O[C@@H]1CN(C)S(C)(=O)=O	-	-	.	.	-	.
N#C/C(=C\c1cccc(Cl)c1)C(=O)c1ccccc1	-	-	96	-	-	-
CN(CC(=O)Nc1ccc(N2CCOCC2)cc1)C(=O)c1cc(F)c(F)cc1Cl	-	-	-	-	-	-
O=[N+]([O-])c1ccc(Sc2cccc[n+]2[O-])c2nonc12	61.5	.	.	-	-	34.2
CC(C)(C)c1nc(SCC(=O)NCc2ccco2)c2ccccc2n1	-	-	-	-	.	26.3
Oc1ccc(/C=N/NC(=S)NCC2CCCO2)cc1 (stereo unspecified)	-	-	98	-	.	-
O=C(c1ccccc1F)N1CC[C@@H]2[C@H](CO)Nc3ccc(-c4ccc(F)cc4)cc3[C@@H]21	-	-	.	.	-	.
CC(=O)Nc1ccccc1	-	-	.	-	-	-
CCN1[C@@H]2c3ccc(-c4cccc(F)c4)c(=O)n3C[C@@H]2[C@@H](CO)[C@@H]1C(=O)N1CCCCC1	-	-	.	.	-	.
COc1ccc(NC(=O)N[C@@H]2CC[C@@H](CCNS(=O)(=O)c3cccc(Cl)c3)O[C@@H]2CO)cc1	-	-	.	.	-	.
Cc1ccc(-n2c(N)cc(=O)nc2SCC(=O)N2CCN(c3ccccc3)CC2)cc1	-	-	97	-	-	-
Cc1oc(-c2ccccc2F)nc1CS(=O)CC(=O)NCc1cccs1 (stereo unspecified)	-	-	100	.	-	-
Cc1cccc(-c2ccc([C@@H]3[C@H](CO)N4CCCCN(S(=O)(=O)c5cn(C)cn5)C[C@@H]34)cc2)c1	-	-	.	.	-	.
O=c1cc(-c2ccccc2)cc(-c2ccccc2)n1O	-	-	98	-	-	-
O=C(CSCc1ccccc1Br)NC1CC1	-	-	97.7	-	.	-
Cc1c(NC(=O)OC(C)C)sc(=S)n1C	-	-	97.9	-	-	-
CCN(CC)c1ccc(NS(=O)(=O)c2ccc(-c3ccc(=O)[nH]n3)o2)c(C)c1	-	-	100	-	-	-
NC(=O)c1c(NC(=O)CSc2nnc(Cc3ccccc3)n2Cc2ccco2)sc2c1CCC2	-	-	87	-	.	-
CC(C)NC(=O)N(C)C[C@H]1Oc2cc(Br)ccc2S(=O)(=O)N([C@@H](C)CO)C[C@@H]1C	-	-	.	.	-	.
Cc1ccc(S(=O)(=O)CCC(=O)OCc2cc(C)ccc2C)cc1	-	.	-	-	-	27
SMILES	ARNT-TACC3 inh	PglD inh	ALR H2O2 inh	PDI turbidity	ERp5 block	NRP1-CendR mod
CCC(=O)Nc1nnc(C(C)(C)C)s1	-	-	98	-	.	-
COc1ccc(C(=O)NC(=O)COC(=O)CCS(=O)(=O)c2ccc(C)cc2)cc1	-	-	.	-	-	-
O=c1cc(O)c2sc(Nc3ccc(F)cc3)nc2[nH]1	-	.	-	-	-	-
CO[C@H]1CN(C)C(=O)c2ccc(NC(=O)Nc3ccccc3F)cc2OC[C@H](C)N(C(C)=O)C[C@H]1C	-	-	.	.	-	.
O=C(O)CCC(=O)Nc1ccc(-c2csc(Nc3cccc4ccccc34)n2)cc1	8.8	-	?	-	-	-
CN(C)C(=O)C[C@H]1CC[C@@H]2[C@H](COC[C@H](O)CN2S(=O)(=O)c2ccccc2Cl)O1	-	-	.	.	-	.
